Six1-Eya2 blk = qHTS Assay for Inhibitors of the Six1/Eya2 Interaction; activity change, % (test concentration not listed); AlphaScreen GST-Six1/His-Eya2 binding, biochemical; hits give low values; 0.56% of 360,000 active; Homeobox protein SIX1 (Homo sapiens) + Protein phosphatase EYA2 (Homo sapiens), …; in the data active = activity change below about -65%; inconclusive = mostly about -30% to -63%
Target sequence (O00167 whole entry, looked up): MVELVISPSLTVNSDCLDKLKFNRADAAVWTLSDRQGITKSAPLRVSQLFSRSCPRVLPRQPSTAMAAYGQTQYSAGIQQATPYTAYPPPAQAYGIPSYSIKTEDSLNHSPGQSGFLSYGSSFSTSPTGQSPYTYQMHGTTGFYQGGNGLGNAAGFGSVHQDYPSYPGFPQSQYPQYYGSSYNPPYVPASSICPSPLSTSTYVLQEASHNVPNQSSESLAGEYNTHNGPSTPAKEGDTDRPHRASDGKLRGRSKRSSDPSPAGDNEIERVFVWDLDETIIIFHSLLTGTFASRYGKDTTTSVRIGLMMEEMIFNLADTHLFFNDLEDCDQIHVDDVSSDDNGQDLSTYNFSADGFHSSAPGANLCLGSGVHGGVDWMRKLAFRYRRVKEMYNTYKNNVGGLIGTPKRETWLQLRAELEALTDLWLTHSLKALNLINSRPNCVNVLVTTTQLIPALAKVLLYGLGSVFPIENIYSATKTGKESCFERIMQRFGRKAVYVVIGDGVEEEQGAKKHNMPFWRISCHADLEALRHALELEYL
Target sequence (Q15475 whole entry, looked up): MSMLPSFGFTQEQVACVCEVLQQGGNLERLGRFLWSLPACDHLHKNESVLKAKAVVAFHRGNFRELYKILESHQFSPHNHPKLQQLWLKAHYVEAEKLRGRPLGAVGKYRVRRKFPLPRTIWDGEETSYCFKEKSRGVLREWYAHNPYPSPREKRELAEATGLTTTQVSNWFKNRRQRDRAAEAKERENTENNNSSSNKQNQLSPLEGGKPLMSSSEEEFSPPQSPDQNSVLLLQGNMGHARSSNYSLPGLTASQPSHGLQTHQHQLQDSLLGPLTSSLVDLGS
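Homogeneous AlphaScreen proximity assay pairing GST-Six1 with His-tagged Eya2 (added as 5X mix: 250 nM and 500 nM) in 50 mM Tris pH 8.0, 300 mM NaCl, 1 mM TCEP. Glutathione donor and nickel acceptor beads; 1 h, 37 °C, dark.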
CtBP-E1A blk = qHTS Assay for Inhibitors of the CtBP/E1A Interaction. CtBP / adenovirus E1A interaction (AlphaScreen). AlphaScreen GST-E1A/His-CtBP binding, 1536-well; hits give low values. activity change, % (no concentration beside the values). 0.49% of 340,000 active. AID 651724, 2012; in the data active = activity change below about -65%; inconclusive = mostly about -30% to -63%
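AlphaScreen with 125 nM GST-E1A and 125 nM His-CtBP (5X stocks) in Tris pH 8.0, 300 mM NaCl, BSA, Tween 20, TCEP. Compounds preincubated 2 h at 37 deg C, then glutathione donor/nickel acceptor beads added for 1 h at 37 deg C in dark.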
JMJD2A Tudor = qHTS Assay for Inhibitors of JMJD2A-Tudor Domain; Potency, µM (titrated, usually from 114 µM), most hits filed as inhibitors; 4.4% of 390,000 active; Lysine-specific demethylase 4A (Homo sapiens), O75164; AlphaScreen JMJD2A-Tudor / H3K4me3 peptide binding; note: nearly all actives have a fitted effect of over 50% in size
BAZ2B inh = qHTS Assay for Inhibitors of BAZ2B. AlphaScreen BAZ2B-H3K14Ac peptide displacement. 4.4% of 360,000 active. Bromodomain adjacent to zinc finger domain protein 2B (Homo sapiens), Q9UIF8. Potency, µM (doses to about 114 µM), most hits filed as inhibitors. AID 504333, 2011; note: nearly all actives have a fitted effect of over 60% in size
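Compounds, titrated to a top concentration of 110 uM, were incubated 30 min at room temperature with preformed BAZ2B/acetyl-K14 H3 peptide complex (50 nM each). Proximity signal was measured by AlphaScreen after 20 min with beads.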
G9a inh = qHTS Assay for Inhibitors of Histone Lysine Methyltransferase G9a. Histone-lysine N-methyltransferase EHMT2 (Homo sapiens), Q96KQ7. G9a H3K9 monomethylation, AlphaScreen, 2 h. Potency, µM (titrated, usually from 102 µM), hits mostly inhibitors. 8.8% of 350,000 active; note: nearly all actives have a fitted effect of over 75% in size
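G9a (20 nM) preincubated 15 min RT with compounds, then 500 nM biotinylated H3K9 peptide and 20 uM SAM added; 2 h RT reaction. Monomethyl-H3K9 product detected by AlphaScreen with anti-H3K9me1 antibody, streptavidin donor and anti-rabbit IgG acceptor beads.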
HP1b chromo inh = HTS for Inhibitors of HP1-beta Chromodomain Interactions with Methylated Histone Tails; Chromobox protein homolog 1 (Homo sapiens), P83916; AlphaScreen HP1-beta / biotin-H3K9me3 peptide binding; Potency, µM (top dose mostly 114 µM), hits mostly inhibitors; 0.56% of 390,000 active; AID 540317, 2011; note: nearly all actives have a fitted effect of over 70% in size
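HP1-beta protein (50 nM final) preincubated 30 min at room temperature with biotinylated H3(1-18)K9me3 peptide (50 nM) in PBS pH 7.4, 0.01% Tween-20, then compound added for 30 min. AlphaScreen streptavidin donor/nickel chelate acceptor beads (10 ug/mL final), 30 min dark, luminescence read.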
Numbers stand for hits; - = inactive; ? = inconclusive; . = no result given; ! = not confirmed by another sample; [ ] = another dose, or the depositor's remark. This is a sample that favours compounds with a hit; in the whole collection about 10% have one here. Unless noted, calls come from the whole dose curve; as a rule, active = well fitted inhibition curve with a large enough effect; inconclusive = small, poorly fitted or top-dose-only effect; inactive = no such curve, though single readings can be large or run the other way.

SMILES | Six1-Eya2 blk | CtBP-E1A blk | JMJD2A Tudor | BAZ2B inh | G9a inh | HP1b chromo inh
CCOC(=O)c1ccc(CN(Cc2ccc(F)cc2)S(=O)(=O)c2cc(C(=O)Nc3ccccc3CC)ccc2F)cc1 | . | . | - | - | - | -
CCCCOC(=O)C1[C@H]2C(=O)N(c3ccccc3CC)C[C@]23C=C[C@H]1O3 (some centres undefined) | - | - | - | - | -[12.7 µM] | -
S=c1[nH]nc(-c2ccc(Cl)cc2)n1-c1ccc2c(c1)OCCO2 | - | - | ? | - | 1.78µM | -
CCOc1cc(/C=C2\C(=O)ON=C2C)ccc1OCc1ccccc1 | - | - | - | - | 12.6µM | -
O=C(CSc1nc2ccc(S(=O)(=O)N3CCOCC3)cc2[nH]1)N1CCOCC1 | - | - | 79.4µM | - | 1.78µM | ?
CCOc1ccc(-n2c(-c3ccc(Br)cc3)c[n+]3c2CCCCC3)cc1 | - | - | - | . | 1.1µM | -
O=C(COc1ccccc1F)N1N=C(c2cccs2)CC1c1ccco1 (centres undefined) | - | - | 14µM | ? | 50µM | -
COc1cc(C)ccc1OCCCOc1ccccc1Br | - | - | - | - | . | -
c1ccc(-c2nc3ccccc3[nH]2)cc1 | - | - | - | - | -[12.7 µM] | -
Cc1ccc(/C=N/NC(=O)c2cc3c(ccc4ccccc43)o2)o1 | - | - | - | - | - | -
O=C(Cc1csc(NC(=O)Nc2ccc(Cl)cc2)n1)NCc1ccccn1 | - | - | - | - | 45µM | -
C/C(=N/NS(=O)(=O)c1ccc(C)cc1C)c1ccc2c(c1)OCO2 | - | - | - | - | . | -
C=CC[n+]1c(-c2ccc(OC)c(OC)c2)csc1NNC(=O)Nc1ccccc1 | - | - | ? | 31.6µM | ? | ?
CCOC(=O)N1CCN(Cc2nc3ccc([N+](=O)[O-])cc3c(=O)n2-c2ccccc2F)CC1 | - | . | - | - | 79µM | -
COc1cc2c(cc1NC(=O)C(C)Sc1cccc[n+]1[O-])oc1ccccc12 (centres undefined) | - | - | - | - | ? | -
CCCOc1ccc(OCCOCCNCc2ccccc2)cc1 | - | - | 18µM | ? | 32µM | ?
COc1ccc(-c2nc3cnc(N(C)C)nc3n(C3CC3)c2=O)cc1 | . | . | . | . | -[0.501 µM] | .
COc1ccc(OCC(=O)NC(=S)NNC(=O)COc2ccc(Br)cc2Cl)cc1 | - | - | 8.9µM | - | 1.6µM | ?
CSc1ccccc1C(=O)NCCOc1cccc(C)c1 | - | - | - | - | 45µM | -
CC1=NN(c2ccccc2)C(=O)/C1=C/c1c(O)n(-c2ccc(F)c(Cl)c2)[nH]c1=O | - | - | 50µM | 35µM | ? | ?
CCCC[C@H]1CCCO[C@@](C(=O)NCCN2CCOCC2)(C(F)(F)F)C1 | . | . | - | . | . | -
O=C(O)c1ccc(OS(=O)(=O)c2ccc(Cl)s2)c(Cl)c1 | - | . | - | - | -[2.33 µM] | -
CN(c1ccccc1)S(=O)(=O)c1ccc(C(=O)OCC(=O)NCc2ccco2)cc1 | - | - | ? | ? | ? | -
O=C(Nc1cc([N+](=O)[O-])c2[nH]c(=O)c3ccccc3c2c1)C(F)(F)F | - | - | - | . | . | -
CCOC(=O)c1c(S(=O)(=O)N2CCCC(C(=O)Nc3cc(C)ccc3OC)C2)c(C)n(C)c1C (centres undefined) | . | . | - | - | - | -
SMILES | Six1-Eya2 blk | CtBP-E1A blk | JMJD2A Tudor | BAZ2B inh | G9a inh | HP1b chromo inh
Cc1n[nH]c(=S)n1/N=C/c1ccc(-c2ccc(Cl)cc2)o1 | - | - | - | . | . | -
CCCCc1cc(=O)oc2c3c(cc(OCC(=O)N4CCC[C@H]4C(=O)O)c12)OC(C)(C)CC3 | - | - | - | - | - | -
CCOC(=O)c1ccc2c(c1)[C@@H]1C=CC[C@@H]1[C@H](c1cccc(OC)c1OC)N2 | . | . | - | - | - | -
Cc1cnc(NC(=O)c2sc(Nc3ccccc3)nc2N)o1 | - | . | - | - | ? | -
CCn1c(CNC(=O)c2ccc(OC)cc2)nnc1SCC(=O)c1ccccc1 | - | - | 20µM | - | - | ?
O=C(Nc1cc2c(oc1=O)CCCC2=O)c1ccc(Cl)cc1 | - | - | 14.1µM | 39.8µM | -[12.7 µM] | -
COc1cccc2sc(N(CCCN(C)C)C(=O)c3ccc(S(=O)(=O)N4CCCc5ccccc54)cc3)nc12 | - | - | ? | 39.8µM | . | -
COc1ccc2[nH]c(=O)c(CNc3cc(C)ccc3C)cc2c1 | - | - | ? | 50µM | ? | -
CN1CCN(CC/C=C2/c3ccccc3Sc3ccc(S(=O)(=O)N(C)C)cc32)CC1 | - | - | ? | ? | 50µM! | -
O=C(CSc1nnc(-c2ccccn2)n1Cc1ccccc1)NC1CCCC1 | - | - | - | 89µM | - | -
COc1cccc(N2CCN(C(=O)c3ccc4c(Cl)c5c(nc4c3)CCCC5)CC2)c1 | . | . | ? | ? | ? | -
NC(=O)CSc1nc(-c2ccccc2Cl)ns1 | - | - | - | - | -[12.7 µM] | -
Cc1ccc2nc(CN3CCN(S(=O)(=O)c4ccccc4)CC3)oc2c1 | . | . | - | - | - | -
O=C(CNCc1ccccn1)N1CCc2ccccc2C1 | -89.0 | -94.7 | ? | 3.98µM | - | -
O=C(NNc1ccc([N+](=O)[O-])cc1)C1C2CCCCC21 (centres undefined) | - | - | - | - | 89.1µM | -
CC(=O)Nc1cccc(NC(=O)CSc2ncc(-c3ccc(Cl)cc3)n2Cc2ccco2)c1 | - | - | ? | 12.6µM | 12.6µM | ?
Cc1cn(C2CC(O)C(CO)O2)c(=O)n(Cc2ccccc2)c1=O (centres undefined) | - | - | - | . | . | -
CCC(=O)Nc1ccc(Cl)c(-c2nc3ncccc3o2)c1 | -68 | ? | - | - | - | -
CCCCn1c(N)c(N(CC)C(=O)CSc2nnnn2-c2cc(C)ccc2C)c(=O)[nH]c1=O | - | - | - | - | - | -
O=C(NC1CCCCC1)C1c2ccccc2C(=O)N1Cc1ccc2c(c1)OCO2 (centres undefined) | - | - | - | - | - | -
CCN(CC)S(=O)(=O)c1cccc(NC(=O)COC(=O)/C=C/c2ccco2)c1 | - | - | - | 50.1µM | 15.8µM | -
Cc1ccc(NC(=O)c2ncn(CCCNCC3CCCCC3)n2)cc1C | - | - | . | . | . | .
O=C(NCc1ccc(F)cc1)n1c(-c2ccccc2)c(P(=S)(c2ccccc2)c2ccccc2)c2ccccc21 | . | . | - | . | . | .
CN=c1scc(-c2c[nH]c3ccccc23)n1C | - | - | - | - | 39.8µM | -
COc1cccc(CNC2CCCc3ccccc32)c1OC (centres undefined) | - | - | 79µM | ? | 40µM | ?
Nc1c(O)cccc1C(=O)O | - | - | 56µM | . | . | -
CCC1Oc2ccc(C)cc2N(CC(=O)NCC2CCCO2)C1=O (centres undefined) | - | - | - | - | - | -
COc1ccc(S(=O)(=O)Oc2c(OC)cc(C(=S)N3CCOCC3)cc2OC)cc1 | - | - | - | - | 22.4µM | -
Cc1ccc(-c2cccc(CN3CCN(C(C)C)C(CCO)C3)c2)o1 (centres undefined) | - | - | - | - | 44.7µM | -

Screening data: PubChem, National Center for Advancing Translational Sciences (NCATS)
